For 11 compounds, ΔTm results are on record in ChEMBL document CHEMBL5724796, “Tm Shift (DSF) assay results for EUbOPEN Chemogenomics Library” (2024).

Common to all, as to settings: Compound concentration 20.0 uM
Assay [1] addresses Tyrosine-protein kinase ABL1 (Homo sapiens) (UniProt P00519).
The target of assay [2] is Bromodomain-containing protein 4 (Homo sapiens) (UniProt O60885).
In assay [3] the target is Cyclin-dependent kinase 2 (Homo sapiens) (UniProt P24941).
The target of assay [4] is Casein kinase I isoform delta (Homo sapiens) (UniProt P48730).
Sequence of Casein kinase I isoform delta (Homo sapiens) (P48730 whole entry, looked up, canonical isoform): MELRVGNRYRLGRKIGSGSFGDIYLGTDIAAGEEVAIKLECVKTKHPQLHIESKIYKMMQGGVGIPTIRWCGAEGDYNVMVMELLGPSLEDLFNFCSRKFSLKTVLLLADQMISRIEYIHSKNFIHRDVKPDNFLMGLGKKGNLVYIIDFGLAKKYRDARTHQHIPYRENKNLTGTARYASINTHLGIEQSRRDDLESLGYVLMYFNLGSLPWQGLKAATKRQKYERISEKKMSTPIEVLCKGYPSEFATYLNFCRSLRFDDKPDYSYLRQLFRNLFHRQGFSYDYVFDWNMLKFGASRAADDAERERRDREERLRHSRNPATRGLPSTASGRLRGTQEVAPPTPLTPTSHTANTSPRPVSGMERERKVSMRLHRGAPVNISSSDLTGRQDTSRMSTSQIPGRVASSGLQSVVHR
Assay [5] addresses Glycogen synthase kinase-3 beta (Homo sapiens) (UniProt P49841).
Assay [6] addresses Mitogen-activated protein kinase 1 (Homo sapiens) (UniProt P28482).
Assay [7] addresses T1, Aurora kinase A (Homo sapiens) (UniProt O14965).
T1 sequence (whole entry): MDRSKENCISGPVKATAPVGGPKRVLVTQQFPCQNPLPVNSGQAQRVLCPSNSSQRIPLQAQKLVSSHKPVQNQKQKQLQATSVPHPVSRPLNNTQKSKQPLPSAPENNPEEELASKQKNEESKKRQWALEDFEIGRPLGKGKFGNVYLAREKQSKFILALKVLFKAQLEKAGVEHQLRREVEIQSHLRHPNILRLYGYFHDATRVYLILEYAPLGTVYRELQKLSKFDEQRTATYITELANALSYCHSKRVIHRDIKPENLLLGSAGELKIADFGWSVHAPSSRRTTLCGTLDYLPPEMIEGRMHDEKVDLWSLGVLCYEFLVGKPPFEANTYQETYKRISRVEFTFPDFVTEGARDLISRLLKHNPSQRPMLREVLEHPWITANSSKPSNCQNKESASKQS

In assay [8] the target is T2, Transcription intermediary factor 1-alpha (Homo sapiens) (UniProt O15164).
T2 sequence (whole entry): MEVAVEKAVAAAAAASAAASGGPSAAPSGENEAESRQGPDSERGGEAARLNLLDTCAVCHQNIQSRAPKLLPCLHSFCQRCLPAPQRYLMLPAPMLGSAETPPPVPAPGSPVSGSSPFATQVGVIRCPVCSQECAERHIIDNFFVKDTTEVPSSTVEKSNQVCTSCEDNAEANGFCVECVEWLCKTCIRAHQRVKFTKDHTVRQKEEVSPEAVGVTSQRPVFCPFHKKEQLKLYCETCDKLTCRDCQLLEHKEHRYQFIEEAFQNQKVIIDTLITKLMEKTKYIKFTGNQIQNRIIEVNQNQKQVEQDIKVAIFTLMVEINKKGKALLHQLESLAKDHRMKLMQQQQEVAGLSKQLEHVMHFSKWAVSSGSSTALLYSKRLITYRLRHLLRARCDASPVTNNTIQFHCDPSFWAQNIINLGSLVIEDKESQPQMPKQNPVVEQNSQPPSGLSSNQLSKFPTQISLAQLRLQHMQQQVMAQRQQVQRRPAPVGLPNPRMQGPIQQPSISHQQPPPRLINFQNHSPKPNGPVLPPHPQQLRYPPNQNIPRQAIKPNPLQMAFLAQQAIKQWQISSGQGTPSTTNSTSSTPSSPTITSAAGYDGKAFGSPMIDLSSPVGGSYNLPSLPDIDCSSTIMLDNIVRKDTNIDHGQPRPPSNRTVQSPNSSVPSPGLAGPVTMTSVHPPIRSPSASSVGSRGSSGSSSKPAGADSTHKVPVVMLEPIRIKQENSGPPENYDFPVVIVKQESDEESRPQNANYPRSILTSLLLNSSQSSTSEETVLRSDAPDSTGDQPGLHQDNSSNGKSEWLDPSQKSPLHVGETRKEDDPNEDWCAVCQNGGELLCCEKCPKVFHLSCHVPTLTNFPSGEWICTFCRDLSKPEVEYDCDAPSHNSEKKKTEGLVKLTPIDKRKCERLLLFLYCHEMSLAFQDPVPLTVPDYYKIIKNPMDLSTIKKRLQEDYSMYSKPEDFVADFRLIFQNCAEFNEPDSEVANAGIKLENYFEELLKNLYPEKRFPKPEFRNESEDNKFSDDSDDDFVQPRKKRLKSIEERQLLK

Residues, ends and D or L forms follow the SMILES beside them. *: point of attachment. Cbz = O=C(OCc1ccccc1)*; CH2F = FC*

Sequence of Mitogen-activated protein kinase 1 (Homo sapiens) (P28482 whole entry): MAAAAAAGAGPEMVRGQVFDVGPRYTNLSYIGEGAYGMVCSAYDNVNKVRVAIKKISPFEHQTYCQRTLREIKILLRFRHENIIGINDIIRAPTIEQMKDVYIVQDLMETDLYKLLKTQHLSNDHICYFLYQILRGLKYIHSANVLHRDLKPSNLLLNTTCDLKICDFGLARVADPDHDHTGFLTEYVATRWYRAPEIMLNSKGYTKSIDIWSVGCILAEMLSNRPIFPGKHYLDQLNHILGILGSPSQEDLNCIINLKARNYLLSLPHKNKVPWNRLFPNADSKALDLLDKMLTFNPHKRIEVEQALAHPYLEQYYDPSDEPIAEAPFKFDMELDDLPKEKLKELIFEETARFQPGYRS
Sequence of Tyrosine-protein kinase ABL1 (Homo sapiens) (P00519 whole entry): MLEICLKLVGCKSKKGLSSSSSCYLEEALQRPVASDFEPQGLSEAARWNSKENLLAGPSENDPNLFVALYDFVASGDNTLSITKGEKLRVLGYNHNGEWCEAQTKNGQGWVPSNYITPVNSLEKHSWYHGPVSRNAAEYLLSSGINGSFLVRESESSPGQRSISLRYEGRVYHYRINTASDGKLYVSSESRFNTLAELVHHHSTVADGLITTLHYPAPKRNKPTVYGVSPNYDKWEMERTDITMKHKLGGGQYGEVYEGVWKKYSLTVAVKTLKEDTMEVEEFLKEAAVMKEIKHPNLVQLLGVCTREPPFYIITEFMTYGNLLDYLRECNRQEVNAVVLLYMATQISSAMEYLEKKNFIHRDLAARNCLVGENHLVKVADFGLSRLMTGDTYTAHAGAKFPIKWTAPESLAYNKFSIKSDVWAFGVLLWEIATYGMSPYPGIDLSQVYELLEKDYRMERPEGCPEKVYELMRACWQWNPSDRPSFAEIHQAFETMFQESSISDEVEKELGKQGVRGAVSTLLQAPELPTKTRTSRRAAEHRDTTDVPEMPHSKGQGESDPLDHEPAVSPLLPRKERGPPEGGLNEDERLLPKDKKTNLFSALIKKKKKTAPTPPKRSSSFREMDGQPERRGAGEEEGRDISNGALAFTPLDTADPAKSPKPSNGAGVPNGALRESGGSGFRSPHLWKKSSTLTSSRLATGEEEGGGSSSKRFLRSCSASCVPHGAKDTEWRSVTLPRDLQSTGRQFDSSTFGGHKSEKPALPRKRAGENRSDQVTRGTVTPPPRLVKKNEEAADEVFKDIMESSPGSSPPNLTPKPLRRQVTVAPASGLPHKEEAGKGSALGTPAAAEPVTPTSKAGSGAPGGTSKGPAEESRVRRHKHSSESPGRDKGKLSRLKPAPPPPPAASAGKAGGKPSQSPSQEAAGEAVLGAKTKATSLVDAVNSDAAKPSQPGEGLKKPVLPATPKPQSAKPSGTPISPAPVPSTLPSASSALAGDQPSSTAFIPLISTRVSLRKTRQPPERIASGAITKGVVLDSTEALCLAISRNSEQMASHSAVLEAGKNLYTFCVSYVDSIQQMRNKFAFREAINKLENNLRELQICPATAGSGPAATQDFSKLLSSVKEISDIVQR
Sequence of Glycogen synthase kinase-3 beta (Homo sapiens) (P49841 whole entry, looked up): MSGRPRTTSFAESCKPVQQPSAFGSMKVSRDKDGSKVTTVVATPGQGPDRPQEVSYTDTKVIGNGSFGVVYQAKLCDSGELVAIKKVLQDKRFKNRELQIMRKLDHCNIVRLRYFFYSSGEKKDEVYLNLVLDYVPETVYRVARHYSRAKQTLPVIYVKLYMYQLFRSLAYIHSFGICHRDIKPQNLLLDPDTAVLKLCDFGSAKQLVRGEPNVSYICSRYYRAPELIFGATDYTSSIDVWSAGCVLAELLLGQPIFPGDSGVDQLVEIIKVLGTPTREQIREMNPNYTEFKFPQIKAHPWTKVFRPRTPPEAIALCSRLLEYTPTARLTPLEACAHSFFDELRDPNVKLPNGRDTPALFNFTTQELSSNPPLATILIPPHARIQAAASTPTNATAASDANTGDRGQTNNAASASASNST

For the compound `O=C(O)/C(S)=C/c1ccc(I)cc1`, the ΔTm in assay [1] is 0.07 °C; in assay [2] it was -3.45 °C; in assay [3], -1.16 °C; in assay [4], -0.16 °C; in assay [5], -8.42 °C; in assay [6], -1.42 °C. Also, the ΔTm is 0.99 °C in assay [7] and -0.27 °C in assay [8].

`CCCSc1nc2c(c(=O)n1-c1ccccc1)SCC2`: the ΔTm in assay [1] is -0.05 °C; in assay [2], 1.58 °C; in assay [3], -0.05 °C; in assay [4] it was -0.11 °C; in assay [5], -0.82 °C; in assay [6] it was 1.06 °C. The figures for the ΔTm in assay [7] and in assay [8] were 0.01 °C and 0.72 °C, respectively.

In the case of `CCOc1ccc(Cc2cc([C@]34OC[C@](CO)(O3)[C@@H](O)[C@H](O)[C@H]4O)ccc2Cl)cc1`, the ΔTm was 0.25 °C in assay [1]; 2.11 °C in assay [2]; 0.62 °C in assay [3]; -0.26 °C in assay [4]; -0.1 °C in assay [5]; 0.67 °C in assay [6]. The ΔTm in assay [7] was -0.99 °C; in assay [8] it was 1.7 °C.

Turning to `O=C(CCCCCCNC(=O)c1cnc(N(c2ccccc2)c2ccccc2)nc1)NO`, the ΔTm was 0.66 °C in assay [1]; -2.07 °C in assay [2]; 0.61 °C in assay [3]; 0.12 °C in assay [4]; -0.11 °C in assay [5]; -0.28 °C in assay [6]. In addition, the ΔTm was -0.51 °C in assay [7] and -0.68 °C in assay [8].

For `CCCC[C@]1(CC)CS(=O)(=O)c2cc(CNC(CC(=O)O)CC(=O)O)c(OC)cc2[C@@H](c2ccccc2)N1`, the ΔTm in assay [1] is 0.44 °C; in assay [2], 0.52 °C; in assay [3], -0.44 °C; in assay [4], -0.45 °C; in assay [5], -0.88 °C; in assay [6], 0.14 °C. The results for the ΔTm in assay [7] and in assay [8] were -1.84 °C and 0.38 °C, respectively.

Regarding `COC(=O)CC[C@H](NC(=O)[C@H](C)NC(=O)OCc1ccccc1)C(=O)N[C@H](C(=O)N[C@@H](CC(=O)OC)C(=O)CF)C(C)C` (Cbz-AE(OMe)VD(OMe)-CH2F), the ΔTm in assay [1] was 0.32 °C; in assay [2], -1.14 °C; in assay [3] it was -0.09 °C; in assay [4], -0.04 °C; in assay [5], -0.78 °C; in assay [6], -0.86 °C. The thermal shift (ΔTm) in assay [7] is -1.1 °C; in assay [8], -1.06 °C.

For `Cc1ccc([N+](=O)[O-])cc1S(=O)(=O)N(C)C`, the thermal shift (ΔTm) in assay [1] was 0.7 °C; in assay [2], -1.98 °C; in assay [3] it was 0.09 °C; in assay [4] it was -0.33 °C; in assay [5], -0.61 °C; in assay [6] it was 0.1 °C. For the same compound, the ΔTm in assay [7] is -2.12 °C; in assay [8], -0.39 °C.

Turning to `CNCCN(C)Cc1cn[nH]c1-c1ccc(OC2CC(OCCC3CCOCC3)C2)cc1` (stereo not drawn), the ΔTm in assay [1] was 0.66 °C; in assay [2], -1.82 °C; in assay [3] it was 0.43 °C; in assay [4], 0.19 °C; in assay [5] it was -0.94 °C; in assay [6], 0.05 °C. Besides, the ΔTm in assay [7] is -0.58 °C; in assay [8] it was -1.33 °C.

For the compound `CCCCCCCCCCCCCCCCNNC(=O)c1cccs1`, the ΔTm was 0.05 °C in assay [1]; -1.37 °C in assay [2]; -0.3 °C in assay [3]; 0.26 °C in assay [4]; -1.02 °C in assay [5]; 0.48 °C in assay [6]. The thermal shift (ΔTm) in assay [7] was -0.52 °C; in assay [8], -0.93 °C.

Turning to `COc1cccc(Nc2c(C(N)=O)cnc3c(C)cc(S(=O)(=O)c4cccc(C(=O)N(C)C)c4)cc23)c1`, the ΔTm is 0.62 °C in assay [1]; -2.14 °C in assay [2]; 0.36 °C in assay [3]; -0.04 °C in assay [4]; 0.04 °C in assay [5]; 0.14 °C in assay [6]. The ΔTm in assay [7] was -0.98 °C; in assay [8] it was -0.26 °C.

As for `Cc1cc(C)c(-c2[nH]nc(C)c2C)cc1C(=O)N1CC(c2ccc(C#N)cc2)C1`, the ΔTm in assay [1] was 1.06 °C; in assay [2] it was -3.66 °C; in assay [3], -0.16 °C; in assay [4], -0.21 °C; in assay [5], -0.42 °C; in assay [6], 0.26 °C. Besides, the ΔTm was -2.18 °C in assay [7] and -0.05 °C in assay [8].
